The panel holds about 79,000 compounds, 15% with a hit somewhere; the sample as a whole holds those more often. Calls of active or inactive are those of the source. No stated cut-off is given here; in the data, active means growth inhibition above about 70%; inactive means the rest.

One assay can be described thus: NCI Yeast Anticancer Drug Screen. Data for the cln2 rad14 strain (AID 165).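 Further: 0% = growth equal to vehicle treated cultures.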 The note with it: S. cerevisiae cln2 rad14 strain, at 50.0 µM (retest, dose inferred, filed as 5.0), active compounds read high. Put shortly: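 Each compound was tested on cln2 rad14 yeast. Inhibition of growth was calculated against vehicle-exposed controls.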
Take `Cc1cccc(NC(=O)CCc2ccc(Cl)cc2)n1`: the growth inhibition was -15% (inactive).
Take `O=C(NNc1nc(-c2ccccc2)cs1)C(F)(F)F`: the growth inhibition was 91% (active).
The same measure, in the same setting: with `COc1ccc(C(=O)C(c2ccc(OC)cc2)C2(O)C(=O)Nc3c(Cl)cc(Cl)cc32)cc1` (stereo not drawn) the figure was 25% (inactive).
Same read-out and setting: the figure for `CC(=O)NNc1nc(C)c(C(=O)NNC(=O)C(=O)Nc2ccc(Cl)c([N+](=O)[O-])c2)s1` is 18% (inactive).
Still for that read-out and setting: with `COc1ccc(Cc2cncc3c(O)c(OC)ccc23)cc1O` the figure was 14% (inactive); with `Nc1ccccc1N=Nc1c(S(=O)(=O)O)cc2cc(S(=O)(=O)O)cc(O)c2c1O`, -10% (inactive); with `CCN(CC)c1c(C(=O)/C=C/c2ccc(OC)cc2)c(-c2ccccc2)nn(C)c1=O`, 9% (inactive).
Turning to `O=C(O)/C=C/c1ccc(Cl)c(Cl)c1`, the growth inhibition is 45% (inactive).
As to `CCC12C=CCN3CC[C@@]4(c5cc([C@@]6(C(=O)OC)C[C@@H]7CN(CCc8c6[nH]c6ccccc86)C[C@](O)(CC)C7)c(OC)cc5N(C)[C@H]4[C@@](O)(C(=O)OC)[C@@H]1OC(=O)CCCCCCCCCCCN1C(=O)C=CC1=O)[C@H]32` (stereo partly drawn), the growth inhibition is 95% (active).
In the case of `Cc1cc(C)c(Cc2cc(C(C)(C)C)cc(C)c2O)cc1Cc1cc(C(C)(C)C)cc(C)c1O`, the growth inhibition is 19% (inactive).
For `COC(=O)C(=O)/C=C(/O)c1ccc(OC)cc1`, the growth inhibition is 18% (inactive).
On the same count and under the same terms, the figure for `Oc1ccc2c(c1)OCC1c3ccccc3OC21` (stereo not drawn) is 56% (inactive); for `Cc1cc(N2C(=O)CCSC2=S)c([N+](=O)[O-])cc1C` it is 98% (active); for `CCCCCCC(C)S(=O)(=O)c1ccc(C)cc1` (stereo not drawn) it is 13% (inactive).
The same measure, in the same setting: with `S=c1sc2c(s1)SCCOCCOCCOCCS2` the figure was 8% (inactive).
On the same count and under the same terms, the figure for `N#Cc1cn(-c2c3ccccc3nc3ccccc23)c(=O)[nH]c1=O` is 70% (active); for `O=C1C=C(c2ccccc2)O/C1=C\C(=O)c1ccc(Cl)cc1` it is 14% (inactive); for `O=c1[nH]c2cc(Cl)ccc2nc1/C=C(\O)c1ccc(N2CCN(c3ccc(/C(O)=C/c4nc5ccc(Cl)cc5[nH]c4=O)cc3)CC2)cc1` it is -10% (inactive).
On to `O=C1Oc2ccccc2C(=O)/C1=C/N1C(=O)/C(=C/c2ccccc2)NC1=S`, for which the growth inhibition is 37% (inactive).
Same read-out and setting: with `CN(C)/C=C(\C(=O)c1ccccc1)n1nc(-c2ccccc2)cc1-c1ccccc1` the figure was 50% (inactive).
With `O=C1C(=O)c2ccccc2C(O)=C1Sc1ccccc1`, the growth inhibition is 88% (active).
On to `O=C(c1c(F)c(F)c(F)c(F)c1F)n1c(=S)n(C(=O)c2c(F)c(F)c(F)c(F)c2F)c2ccccc21`, for which the growth inhibition was 53% (inactive).
With `CCCCNCCC1(c2ccccc2)C(=O)Oc2ccccc21` (stereo not drawn), the growth inhibition is -17% (inactive).
On the same count and under the same terms, with `COc1cc(/C=C/c2cc[n+](C)cc2)ccc1O` the figure was 16% (inactive).
For `c1ccc(-c2ccc(-c3ccc(C4=NCCN4)cc3)o2)cc1`, the growth inhibition is 70% (active).
On to `CCCCCCCCCCCCCCNC(=O)C[N+](C)(C)Cc1ccccc1`, for which the growth inhibition is 99% (active).
The same measure, in the same setting: the figure for `NC(CSSCC(N)C(=O)Nc1ccc2ccccc2c1)C(=O)Nc1ccc2ccccc2c1` (stereo not drawn) is 99% (active).
On to `O=C(OCc1ccccc1)C(O)c1ccccc1` (stereo not drawn), for which the growth inhibition was 1% (inactive).
The same measure, in the same setting: with `CC(=O)CC1(O)C(=O)Nc2ccc(Br)cc21` (stereo not drawn) the figure was 8% (inactive); with `S=C(S)NCCN1CCNCC1`, 1% (inactive); with `CCCCCCCC(=O)N1CCCCC1CC` (stereo not drawn), -68% (inactive).
Still for that read-out and setting: the figure for `O=C1CCCC1C(=O)OC1CCCC1` (stereo not drawn) is 3% (inactive).
`CCN1CCC(O)(/C=C/c2cccc(C)c2)C(C(=O)/C=C/c2cccc(C)c2)C1` (stereo not drawn): the growth inhibition is 93% (active).
On the same count and under the same terms, the figure for `O=C(SCCCc1ccccc1)c1cc([N+](=O)[O-])cc([N+](=O)[O-])c1` is 89% (active).
In the case of `O=C1C(=O)C2CC3(CC1N2Cc1ccccc1)OCCO3`, the growth inhibition is 43% (inactive).
Still for that read-out and setting: the figure for `CNc1cc(SC)nc(N)n1` is 0% (inactive).
Turning to `Clc1ccc(Cl)c(SCCCN2CCNCC2)c1`, the growth inhibition is 39% (inactive).
The same measure, in the same setting: the figure for `CC(C)C(Cl)CC/C(CBr)=C(\Cl)CCl` (stereo not drawn) is 96% (active); for `O=C(O)CNc1ccc2c(c1)Cc1cc(Br)ccc1-2` it is 59% (inactive).

The same assay, now with this note: S. cerevisiae cln2 rad14 strain, at 50.0 µM, active compounds read high.
Consider `Cc1cccc(NC(=O)CCc2ccc(Cl)cc2)n1`, for which the growth inhibition is 41.8% (inactive).
With `O=C(NNc1nc(-c2ccccc2)cs1)C(F)(F)F`, the growth inhibition was 87% (active).
Take `COc1ccc(C(=O)C(c2ccc(OC)cc2)C2(O)C(=O)Nc3c(Cl)cc(Cl)cc32)cc1` (stereo not drawn): the growth inhibition is 90.9% (active).
As to `CC(=O)NNc1nc(C)c(C(=O)NNC(=O)C(=O)Nc2ccc(Cl)c([N+](=O)[O-])c2)s1`, the growth inhibition is 51.6% (inactive).
Turning to `COc1ccc(Cc2cncc3c(O)c(OC)ccc23)cc1O`, the growth inhibition is 59.9% (inactive).
On the same count and under the same terms, with `Nc1ccccc1N=Nc1c(S(=O)(=O)O)cc2cc(S(=O)(=O)O)cc(O)c2c1O` the figure was 27.9% (inactive); with `CCN(CC)c1c(C(=O)/C=C/c2ccc(OC)cc2)c(-c2ccccc2)nn(C)c1=O`, 77% (active).
On the same count and under the same terms, the figure for `O=C(O)/C=C/c1ccc(Cl)c(Cl)c1` is 63.5% (inactive); for `CCC12C=CCN3CC[C@@]4(c5cc([C@@]6(C(=O)OC)C[C@@H]7CN(CCc8c6[nH]c6ccccc86)C[C@](O)(CC)C7)c(OC)cc5N(C)[C@H]4[C@@](O)(C(=O)OC)[C@@H]1OC(=O)CCCCCCCCCCCN1C(=O)C=CC1=O)[C@H]32` (stereo partly drawn) it is 90.5% (active).
Regarding `Cc1cc(C)c(Cc2cc(C(C)(C)C)cc(C)c2O)cc1Cc1cc(C(C)(C)C)cc(C)c1O`, the growth inhibition was 69.3% (inactive).
For `COC(=O)C(=O)/C=C(/O)c1ccc(OC)cc1`, the growth inhibition is 4.15% (inactive).
The same measure, in the same setting: with `Oc1ccc2c(c1)OCC1c3ccccc3OC21` (stereo not drawn) the figure was 50.1% (inactive); with `Cc1cc(N2C(=O)CCSC2=S)c([N+](=O)[O-])cc1C`, 98.5% (active).
Still for that read-out and setting: with `CCCCCCC(C)S(=O)(=O)c1ccc(C)cc1` (stereo not drawn) the figure was 5.1% (inactive); with `S=c1sc2c(s1)SCCOCCOCCOCCS2`, 31.1% (inactive).
Still for that read-out and setting: the figure for `N#Cc1cn(-c2c3ccccc3nc3ccccc23)c(=O)[nH]c1=O` is 48.3% (inactive).
For the compound `O=C1C=C(c2ccccc2)O/C1=C\C(=O)c1ccc(Cl)cc1`, the growth inhibition is 87.5% (active).
For `O=c1[nH]c2cc(Cl)ccc2nc1/C=C(\O)c1ccc(N2CCN(c3ccc(/C(O)=C/c4nc5ccc(Cl)cc5[nH]c4=O)cc3)CC2)cc1`, the growth inhibition was 90.8% (active).
Still for that read-out and setting: with `O=C1Oc2ccccc2C(=O)/C1=C/N1C(=O)/C(=C/c2ccccc2)NC1=S` the figure was 60.6% (inactive); with `CN(C)/C=C(\C(=O)c1ccccc1)n1nc(-c2ccccc2)cc1-c1ccccc1`, 70.2% (active); with `O=C1C(=O)c2ccccc2C(O)=C1Sc1ccccc1`, 79.3% (active).
Consider `O=C(c1c(F)c(F)c(F)c(F)c1F)n1c(=S)n(C(=O)c2c(F)c(F)c(F)c(F)c2F)c2ccccc21`, for which the growth inhibition was 8.45% (inactive).
Still for that read-out and setting: with `CCCCNCCC1(c2ccccc2)C(=O)Oc2ccccc21` (stereo not drawn) the figure was 46.2% (inactive); with `COc1cc(/C=C/c2cc[n+](C)cc2)ccc1O`, 79.5% (active).
As to `c1ccc(-c2ccc(-c3ccc(C4=NCCN4)cc3)o2)cc1`, the growth inhibition was 89% (active).
Same read-out and setting: the figure for `CCCCCCCCCCCCCCNC(=O)C[N+](C)(C)Cc1ccccc1` is 99.5% (active).
Still for that read-out and setting: the figure for `NC(CSSCC(N)C(=O)Nc1ccc2ccccc2c1)C(=O)Nc1ccc2ccccc2c1` (stereo not drawn) is 90.3% (active).
The same measure, in the same setting: the figure for `O=C(OCc1ccccc1)C(O)c1ccccc1` (stereo not drawn) is 41.1% (inactive).
With `CC(=O)CC1(O)C(=O)Nc2ccc(Br)cc21` (stereo not drawn), the growth inhibition is 60.1% (inactive).
Same read-out and setting: the figure for `S=C(S)NCCN1CCNCC1` is 73.8% (active); for `CCCCCCCC(=O)N1CCCCC1CC` (stereo not drawn) it is -6.15% (inactive); for `O=C1CCCC1C(=O)OC1CCCC1` (stereo not drawn) it is 48.5% (inactive).
As to `CCN1CCC(O)(/C=C/c2cccc(C)c2)C(C(=O)/C=C/c2cccc(C)c2)C1` (stereo not drawn), the growth inhibition is 90.2% (active).
Still for that read-out and setting: with `O=C(SCCCc1ccccc1)c1cc([N+](=O)[O-])cc([N+](=O)[O-])c1` the figure was 78.6% (active).
Take `O=C1C(=O)C2CC3(CC1N2Cc1ccccc1)OCCO3`: the growth inhibition is 95.2% (active).
As for `CNc1cc(SC)nc(N)n1`, the growth inhibition was 91.8% (active).
The same measure, in the same setting: the figure for `Clc1ccc(Cl)c(SCCCN2CCNCC2)c1` is 40% (inactive).
Same read-out and setting: with `CC(C)C(Cl)CC/C(CBr)=C(\Cl)CCl` (stereo not drawn) the figure was 91.1% (active); with `O=C(O)CNc1ccc2c(c1)Cc1cc(Br)ccc1-2`, 88.9% (active).

The record behind these values is PubChem BioAssay (NCI).
